HT1080 IDH1KD tx = kills HT-1080 cells with IDH1 knockdown; HT-1080 IDH1 knockdown viability, ATP luminescence, 48 h; Potency, µM (titrated, usually from 46.1 µM), without a hit: top-dose activity, negative = toxicity, actives largely listed as cytotoxic; 2% of 360,000 active; AID 686971;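 note: potency is the fitted concentration of half-maximal effect; 0% = DMSO wells and -100% = cell-free medium wells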
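HT-1080-IDH1KD cells (IDH1 knocked down), 750/well in RPMI with 5% FBS, treated with compound 48 h at 37 degrees C. Viability by CellTiter-Glo luminescence, normalised to DMSO and no-cell wells; concentration-response curves classed.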
IL-1B inflam inh = inflammasome signaling inhibition, IL-1 beta readout; activity change, % at 57.5 µM; AID 743279; 4.7% of 360,000 active; THP-1 LPS/ATP IL-1B secretion, AlphaLISA, 16 h; stronger effect = lower value; in the data active = activity change below about -50%; inconclusive = mostly about -30% to -49%
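THP-1 cells pretreated 1 hr with compounds (up to 57.5 uM final), then stimulated with LPS (250 ng/mL final) plus ATP (1.25 mM final); secreted IL-1B measured by AlphaLISA after 16 hr, decreased signal indicating inhibition.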
uPA generation = cell surface uPA generation inhibition; cell surface uPA generation assay, qHTS; Potency, µM (top dose mostly 38.3 µM), for the others: at the top dose activity change, negative = inhibition, usual class: inhibitors; AID 540303; 0.31% of 330,000 active; active = well fitted inhibition curve with a large enough effect; inconclusive = small, poorly fitted or top-dose-only effect; inactive = no such curve, though single readings can be large or run the other way; tested in mouse RAW 264.7 cells; note: potency is the fitted concentration of half-maximal effect; nearly all actives have a fitted effect of over 55% in size
TDP1 cell noCPT = qHTS for Inhibitors of human tyrosyl-DNA phosphodiesterase 1 (TDP1): qHTS in cells in absence of CPT; DT40 Tdp1-/- hTDP1 cells, no CPT, ATP luminescence, 48 h; Potency, µM (doses to about 46.2 µM), for inactives: at the highest dose activity change, negative = growth inhibition, most hits filed as inhibitors; 15% of 420,000 active; note: potency is the fitted concentration of half-maximal effect; nearly all actives have a fitted effect of over 55% in size
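DT40 Tdp1-/-;hTDP1 cells, no CPT (DMSO vehicle only), 400 cells/well; compounds pin-transferred; ≥48 hr, 37 °C; CellTiter-Glo 30 min RT dark, luminescence read.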
DT40 TDP1 CPT = DT40-hTDP1 cell growth loss with CPT | Potency, µM (titrated, usually from 46.2 µM), for inactives: at the highest dose activity change, negative = growth inhibition, hits mostly inhibitors | 12% of 420,000 active | AID 686979 | chicken DT40 Tdp1-/-;hTDP1 cells + 20 nM CPT, ATP luminescence, 48 h; note: potency is the fitted concentration of half-maximal effect; nearly all actives have a fitted effect of over 55% in size
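Chicken DT40 Tdp1-/- cells stably complemented with human TDP1 were seeded at 400 cells/well in medium containing 20 nM camptothecin, exposed to pin-transferred compounds, and grown at 37 °C for at least 48 hr. Viability was read as ATP luminescence.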
HT1080-NT tox = kills 2HG-producing HT-1080-NT fibrosarcoma cells; HT-1080-NT fibrosarcoma viability, CellTiter-Glo ATP luminescence, 48 h; Potency, µM (highest dose often 46.1 µM), for inactives: at the highest dose activity, negative = less viability, usual class: cytotoxic; 1.6% of 360,000 active; AID 686970;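 note: NT is the 2HG producing partner of a matched IDH1 knockdown line; potency is the fitted concentration of half-maximal effect; 0% = DMSO-treated cells and -100% = media-only wells without cells; nearly all actives have a fitted effect of over 55% in size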
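HT-1080-NT; 750 cells/well; 5% FBS RPMI; 48 h compound, 37 degrees C; CellTiter-Glo luminescence; curve fitting and curve-class assignment.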
* marks the source's active call; other numbers are inactive results; ? = inconclusive; . = no result given; [ ] = another dose, or the depositor's remark. A selection: hits, their analogues and other compounds. The true share with any hit is near 19%. Unless noted, calls come from the whole dose curve; as a rule, active = well fitted curve in the direction sought with a large enough effect; inconclusive = small, poorly fitted or top-dose-only effect, or another doubt; inactive = no such curve, though single readings can be large; an effect the other way counts as inactive or inconclusive. Unless noted, % is set by controls: 0 for no effect and ±100 for the full control effect.

SMILES | HT1080 IDH1KD tx | IL-1B inflam inh | uPA generation | TDP1 cell noCPT | DT40 TDP1 CPT | HT1080-NT tox
CCOc1c2ccc(C(=O)NCCCCc3ccccc3)cc2nn1CC | -3% | 17 | 12% | 1% | -18% | -1%
COCCNC(=O)/C(C#N)=C/c1c(N2CCN(c3ccc(OC)cc3)CC2)nc2c(C)cccn2c1=O | -10% | ? | -5% | 23µM* | 23µM* | -11%
CC(=O)c1ccc2c(c1)C1C=CCC1C(c1ccncc1)N2 (stereo not drawn) | -1% | 12 | -1% | ? | -18% | -1%
O=[N+]([O-])/C(C(Cl)=C(Cl)Cl)=C(/NC1CC1)Sc1ccccc1 | 6% | ? | -4% | 23µM* | ? | 5%
CN1C[C@@H]2[C@@H]3C(=O)N(Cc4ccccc4)C(=O)[C@@H]3[C@](C)(C1=O)N2C(=O)c1ccccc1 | 10% | 14 | 4% | 3% | 7% | 22%
COc1ccc2cc(C3NC(=O)c4ccccc4N3)c(Cl)nc2c1 (stereo not drawn) | 8% | -13 | 19% | ? | -18% | 18%
C[C@@H]1CN([C@H](C)CO)S(=O)(=O)c2ccc(Br)cc2O[C@@H]1CN(C)C(=O)NC1CCCC1 | -5% | -11 | . | ? | ? | -1%
CCOc1ccc(-c2cccc(NS(=O)(=O)c3cccc([N+](=O)[O-])c3)c2)nn1 | 2% | 15 | . | ? | -27% | 2%
COCCn1cc(C(=O)N2CCN(C)CC2)c2c3ccccc3n(C)c2c1=O | 0% | -11 | -3% | ? | -4% | 7%
COc1ccc(-c2nn(-c3ccccc3)cc2CNCCN2CCOC2=O)c(F)c1 | -16% | -18 | -6% | ? | ? | -1%
Cc1cccc[n+]1CC(=O)c1ccc([N+](=O)[O-])cc1 | 17% | 18 | 2% | 16µM* | 21µM* | 26%
COc1cccc(C2CC(c3cccs3)=NN2C(=O)CSc2nc3ccccc3s2)c1OC (stereo not drawn) | 2% | 0 | 0% | 13µM* | 15µM* | 10%
CC1CC(C)CN(CCC(=O)Nc2ccc(Br)cc2)C1 (stereo not drawn) | -4% | -54* | 7% | ? | ? | -6%
Cc1nc(CS(=O)(=O)c2ccc(Cl)cc2)cc(Sc2ccc(Cl)cc2)n1 | 2%[9.24 µM] | -7 | -5% | ? | -8% | -11%
CCN1C(=S)N[C@@H](c2cccc(F)c2)C(C(=O)OC)=C1C | 12% | 2 | 4% | -24% | 2% | 9%
CCn1c(CNC(=O)c2cccc(C)c2)nnc1SCC(=O)Nc1nnc(C)s1 | 11% | 15 | 2% | 3% | 14% | 10%
O=C(NCC1CCCO1)C1CC(=O)N(c2ccccc2)C1 (stereo not drawn) | 9% | -5 | 1% | -14% | 3% | 14%
CCN(CC)C(=O)CSc1nc(O)c(Cc2ccccc2)c(=O)n1-c1ccccc1C | 11% | 28 | 1% | ? | -24% | 4%
O=C(CCSc1ccccn1)c1ccccc1 | ? | ? | 0% | 2.6µM* | 2.3µM* | 5%
O=C(CCl)NCCN1C(=O)S/C(=C\c2cccnc2)C1=O | ? | -70* | -12% | ? | ? | ?
COc1ccc(Cn2nnnc2C(c2ccc(C)cc2)N2CCN(C3CCCC3)CC2)cc1 (stereo not drawn) | -26% | ? | 0% | 9.2µM* | 16µM* | ?
COc1cc(NC(=O)c2ccccc2F)ccc1NC(=O)c1cc2ccccc2o1 | -10% | -26 | 3% | -29% | ? | -7%
CC(=O)c1c(N)c(C#N)c(C)n1-c1ccc(Br)cc1 | -2% | 13 | 3% | ? | -27% | -7%
CC(=O)N1CCc2cc(CNS(=O)(=O)c3ccc(Br)s3)ccc21 | . | . | . | 21µM* | ? | .
COC(=O)C1C(=O)c2c([nH]c(C(=O)OC3CCCC3)c2C)CC1C (stereo not drawn) | -1% | ? | -12% | ? | -78% | 2%
SMILES | HT1080 IDH1KD tx | IL-1B inflam inh | uPA generation | TDP1 cell noCPT | DT40 TDP1 CPT | HT1080-NT tox
CCOC(=O)CC(=O)CSc1nc2ccccc2c(=O)n1-c1ccc(C(=O)N2CCOCC2)cc1 | -12% | 11 | 0% | -8% | -10% | 6%
O=C(O)c1cc(=O)c2ccc(Cl)cc2[nH]1 | . | . | . | 16% | 15% | .
COc1cccc(C(=O)N2CCN(Cc3cc(Br)ccc3OC)CC2)c1 | -14% | -51* | -3% | ? | ? | -22%
O=C(NC1CCC(O)CC1)c1cc(-c2ccc(Cl)cc2)nc2ccccc12 (stereo not drawn) | 20% | -55* | 0% | ? | ? | -2%
Cc1cc2nc(CCN(Cc3cccnc3)C(=S)Nc3ccc(F)cc3)[nH]c2cc1C | -29% | ? | -3% | ? | ? | ?
COc1ccc(C(=O)C2CCCN(Cc3ccc(C#CCCO)cc3)C2)cc1F (stereo not drawn) | -21% | -53* | -3% | ? | ? | -15%
Cn1c(-c2ccc(F)cc2)cnc1NCc1cccc([N+](=O)[O-])c1 | -1% | ? | 10% | ? | ? | 5%
Cc1ccc(N2CCN(C(=O)C3CCN(S(=O)(=O)c4cccc5nsnc45)CC3)CC2C)cc1 (stereo not drawn) | 9% | -15 | -10% | 16µM* | ? | 26%
Cc1ccc(-c2cc3c(n2-c2ccccc2F)CC(C)(C)CC3=O)cc1 | . | . | . | 13µM* | 18µM* | .
CC(=O)O[C@]1(C(C)=O)CC[C@H]2[C@@H]3C=CC4=CC(=O)C=C[C@]4(C)[C@H]3CC[C@@]21C | -1% | -25 | -15% | 15µM* | ? | -3%
Cc1ccnc2ccc(I)cc12 | . | . | . | -23% | ? | .
Oc1cc(OCc2ccccc2)ccc1-c1[nH]ncc1-c1ccccc1 | 23µM* | -101* | 1% | 12µM* | 10µM* | 16µM*
